# PolyA inh – inhibitors of polyadenylation in S. cerevisiae; S. cerevisiae SKY197-pL101 polyadenylation reporter, beta-gal luminescence; efflux-impaired pdr1/pdr3 knockout yeast; score 100 = 6 SD above DMSO; activity score, % at 12 µM; 300,000 tested, 0.02% active; AID 1875;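 active means lowest replicate activity score at least 50, where 100 means six control SD above control mean; inconclusive means lowest score under 50 but half or more replicates reach 50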;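 further: yeast exposed to compound for 9 h at 30 °C; higher score means more reporter readthrough which indicates perturbed polyadenylation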
# M18AAP inhibitor – PfM18AAP enzyme inhibition | inhibition, % at 7.35 µM | recombinant PfM18AAP, H-Glu-NHMec fluorogenic cleavage | 290,000 tested, 1.2% active;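 active means inhibition above the campaign mean inhibition over all tested compounds plus 3 SD, cut at about 28% in these data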;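 further: 0% = plate median of test compound wells and 100% = 2 mM ZnCl2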
# CaV13 FRET inh – Primary screen for inhibitors of IQ motif and Ca2+-dependent inactivation inhibitor domain binding in CACNA1D, Förster resonance energy transfer in living cells, …; inhibition, % at 12.3 µM; 340,000 tested, 0.098% active; HEK cells, CFP/YFP FRET ICDI-IQ, plate reader, 10 min; percent FRET-ratio fall versus neutral wells;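 active means mean replicate inhibition of at least 30% and at least 1% of replicates passing that level; inconclusive means only one of the two criteria is met; inactive means neither criterion is met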;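 further: 0% = median of the neutral control wells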
# ALR H2O2 inh – inhibitors of human sulfhydryl oxidase ALR; 290,000 tested, 3.8% active; AID 485317; P55789; inhibition, % (no concentration beside the values); purified ALR, DTT oxidation, H2O2 HRP-luminol luminescence;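 active means mean replicate inhibition above about 79%, with every replicate also reaching it, limit read from the data; inconclusive means only one of the two criteria met; inactive means mean below limit and not every replicate reaching it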
# IDE act – activators of human insulin-degrading enzyme in cells; P14735; HEK cells, FAbeta-B cleavage, fluorescence polarization; 0% vehicle, 100% cell-free pure enzyme wells; activation, % at 5.96 µM; 340,000 tested, 0.073% active; AID 493087;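 active means activation above the mean of all tested compounds plus 3 SD, set per screening campaign, cut at about 17% in these data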
# IDE inh – cellular human IDE inhibition | P14735 | HEK cells, FAbetaB cleavage, fluorescence polarization | inhibition, % at 5.59 µM | 320,000 tested, 0.41% active | AID 434962;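 active means percent inhibition above the average of all tested compounds plus 3 SD, set per screening campaign, cut at about 16% in these data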;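 further: IDE supplied by intact live HEK cells; FP after avidin binding of uncleaved biotin substrate so inhibition keeps polarization high; 0% = DMSO wells and 100% = 60 µM reference IDE inhibitor Ii1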
# IDE inh confirm – confirmation of human insulin-degrading enzyme inhibitors in cells; inhibition, % at 5.59 µM; 1,200 tested, 51% active; HEK cells, FAbetaB cleavage, fluorescence polarization; shares compounds with IDE inh; AID 435028;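 active means mean inhibition across triplicate wells above the cutoff set by the earlier primary insulin-degrading enzyme screen, cut at about 16% in these data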;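 further: 0% = DMSO wells and 100% = 60 µM reference IDE inhibitor Ii1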
# HEK293 tox – kills HEK cells in IDE inhibitor counter-screen; HEK293 cytotoxicity, ATP luminescence; inhibition, % at 5.59 µM; AID 449730; 1,200 tested, 28% active; shares compounds with IDE inh; in the data active means inhibition above about 22%;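 further: 0% = vehicle wells and 100% = reference cytotoxic drug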
# Active calls of the source: *; u = inconclusive; x = not tested or not shown. This is a sample that favours compounds with a hit; in the whole collection about 4.1% have one here.
SMILES,PolyA inh,M18AAP inhibitor,CaV13 FRET inh,ALR H2O2 inh,IDE act,IDE inh,IDE inh confirm,HEK293 tox
CN(C)c1ccc(/C=C(\C#N)C(=O)NCc2ccco2)cc1,3,-8,x,x,x,22*,14,18
C/C(=N\OCC(=O)Nn1c(=O)[nH]c2ccccc2c1=O)c1ccccc1,2,-4,-2,1,4,1,x,x
CN(C)S(=O)(=O)c1cccc(NC(=S)N/N=C/c2ccco2)c1,-8,13,-4,17,4,-1,x,x
S=C(NCc1cccnc1)Nc1ccc(Oc2ccccc2)cc1,3,-10,2,12,3,7,x,x
O=C(CSc1ccsc1[N+](=O)[O-])N1CCN(c2ccc(Cl)cc2)CC1,29,5,-8,-1,-12,25*,5,16
O=C(Nc1ccc(-c2csc(-c3ccccc3)n2)cc1)c1ccccc1Cl,-6,-1,x,-2,-4,2,x,x
O=C(Cc1ccc([N+](=O)[O-])cc1)NCc1ccccn1,19,-2,5,-5,2,3,x,x
O=C(Nc1nc(-c2ccc(S(=O)(=O)N3CCOCC3)cc2)cs1)c1ccccc1,17,7,-5,5,-7,22*,3,72*
NS(=O)(=O)c1ccc(NC2=CC(c3ccc([N+](=O)[O-])cc3)N(c3ccc(S(N)(=O)=O)cc3)C2=O)cc1 (stereo not drawn),3,19,8,-1,1,-7,x,x
Clc1ccc(C[n+]2csc3ccccc32)cc1,x,38*,-3,11,-24,20*,10,12
CCOC1=C/C(=C/c2c(N)n3nc(S(=O)(=O)CC)sc3nc2=O)C=CC1=O,-24,3,-22,99*,-114,22*,112*,6
Cc1cccc(N2CCN(C(=O)c3cccc(N4C(=O)C5CC=CC(C)C5C4=O)c3)CC2)c1C (stereo not drawn),-5,5,-10,-18,-58,53*,36*,19
CCCCCCN1C=CC(=C/C=C(\C#N)C(=O)OCC)C=C1,-6,4,-9,5,-114,165*,121*,21
Cc1ccc(C)c(OC2=NS(=O)(=O)c3ccccc32)c1,19,0,-6,-3,2,6,x,x
Cc1ccc(-n2cccc2/C=C2\C(=N)N3N=C(c4ccco4)SC3=NC2=O)cc1,x,7,-2,13,5,-1,x,x
CC[n+]1ccc(/C=C2\Sc3ccccc3N2CCCS(=O)(=O)[O-])c2ccccc21,6,4,-6,-3,3,17*,8,9
Cc1c(Nc2nc(-c3ccccc3)cs2)c(=O)n(-c2ccccc2)n1C,1,-6,x,x,3,0,x,x
O=C(Nc1ccc(N2CCN(c3ncccc3C(F)(F)F)CC2)nc1)c1cccs1,22,2,8,-2,3,2,x,x
COC(=O)c1sccc1NC(=O)CC1C(=O)NCCN1C(=O)c1c(F)cccc1Cl (stereo not drawn),13,-5,-21,x,-4,-1,x,x
Cc1cccc(C(=O)Nc2ccc(C(=O)/C=C/c3cccnc3)cc2)c1,-5,-7,-19,x,-37,20*,10,71*
O=C(Nc1ccc(C(=O)OC[C@@H]2CCCN3CCCC[C@H]23)cc1)c1cccc(Br)c1,12,-2,-5,-1,-14,32*,6,10
Cc1ccc(-n2c(-c3ccncc3)n[nH]c2=S)cc1,19,12,9,11,-7,4,x,x
COc1ccc2nc(N3CCN(C(=O)c4ccc5ncsc5c4)CC3)sc2c1,27,x,-5,-2,-20,17*,11,30*
CC(=O)Cc1cc(O)c2ccccc2c1OC(=O)c1ccccc1,3,5,-5,-11,-6,43*,37*,14
